# Only some compounds are listed: those with a hit (about 4.3% of all), similar ones and a draw of the others.
# GLP-1R agonist: GLP-1 receptor (human) agonism. P43220. HEK293 GLP-1R CRE-luciferase, luminescence, 4-6 h; cells express a hypersensitive GLP-1R form. Potency, µM (series often up to 45.6 µM), for inactives: at the highest dose activation, usual class: activators. 380,000 compounds, 0.007% hits; note: potency is the fitted concentration of half-maximal effect; % of control where 0% means no effect
# Target sequence (P43220 whole entry, looked up): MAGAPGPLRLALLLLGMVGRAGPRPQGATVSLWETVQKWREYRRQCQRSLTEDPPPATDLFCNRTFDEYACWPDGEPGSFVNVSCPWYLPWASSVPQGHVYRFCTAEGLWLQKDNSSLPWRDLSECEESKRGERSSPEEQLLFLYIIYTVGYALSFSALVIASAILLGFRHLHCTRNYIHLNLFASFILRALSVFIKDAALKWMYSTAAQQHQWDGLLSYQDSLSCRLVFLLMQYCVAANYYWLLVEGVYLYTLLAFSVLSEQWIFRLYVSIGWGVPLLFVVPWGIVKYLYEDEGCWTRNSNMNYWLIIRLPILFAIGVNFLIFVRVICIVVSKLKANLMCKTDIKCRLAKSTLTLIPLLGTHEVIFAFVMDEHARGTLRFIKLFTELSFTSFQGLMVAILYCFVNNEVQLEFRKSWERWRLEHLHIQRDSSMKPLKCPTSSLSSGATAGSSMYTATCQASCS
# GLP1R inv ag: inverse agonists of human GLP-1 receptor; Potency, µM (titrated, usually from 38.3 µM), for inactives: at the highest dose activity change, negative = inhibition, most hits filed as inhibitors; P43220; HEK293 GLP-1R CRE-luciferase, luminescence, 24 h; GLP-1R form is constitutively active; 410,000 compounds, 1.6% hits; AID 624417; note: potency is the fitted concentration of half-maximal effect; % is set by controls: 0 for no effect and ±100 for the full control effect; nearly all actives have a fitted effect of over 55% in size
#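 Using stably transfected HEK293 (constitutively active GLP-1R, cAMP-luciferase reporter), compounds were incubated 24 hr and luciferase measured by luminescence.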
# DRD3 antagonist: D3 dopamine receptor (human) antagonism; 360,000 compounds, 2.5% hits; P35462; AID 652054; max response, negative = inhibition, %; D3R cells, DiscoveRx beta-arrestin luminescence, antagonist mode; active compounds read low; in the data active = max response below about -50%; inconclusive = no clear call, values can overlap the other calls; note: % is set by controls: 0 for no effect and ±100 for the full control effect
#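 Cells expressing the human receptor were seeded at 1500 cells/well, incubated overnight at 37 degrees C in 5% CO2, then exposed to library compounds with dopamine controls for 90 minutes at 37 degrees C before luminescent detection.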
# D3 ag: D3 dopamine receptor (human) agonism | AID 652048 | 410,000 compounds, 0.58% hits | max activation, % | D3R DiscoveRx beta-arrestin cells, luminescence, 90 min | P35462; in the data active = max activation above about 30%; note: 0% is about no effect
#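 Agonist mode: compounds and dopamine controls were applied to plated cells for 90 min at 37 degrees C after an overnight attachment at 1500 cells/well. Luminescent read-out followed 30 - 60 minutes at room temperature with DiscoveRx detection reagent.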
# * marks the source's active call; other numbers are inactive results; ? = inconclusive; / = no result shown; [ ] = dose if it differs, or a comment. Unless noted, calls come from the whole dose curve; as a rule, active = well fitted curve in the direction sought with a large enough effect; inconclusive = small, poorly fitted or top-dose-only effect, or another doubt; inactive = no such curve, though single readings can be large; an effect the other way counts as inactive or inconclusive.
SMILES,GLP-1R agonist,GLP1R inv ag,DRD3 antagonist,D3 ag
O=C(Nc1ccc(CN2CCCCC2)cc1)c1ccc(Br)o1,23%,1%,-62*,-15
CC1CCN(c2ccc(C(=O)Nc3ccc4c(c3)OCO4)cc2[N+](=O)[O-])CC1,1%,6.3µM*,9,5
CCCn1c(SCC(=O)Nc2cc(C)on2)nc2c1c(=O)n(C)c(=O)n2C,-9%,1%,-51*,-3
COc1cccc(C2c3[nH]c4ccccc4c3C[C@H]3C(=O)N(C4CC4)CC(=O)N23)c1 (some centres undefined),12%,-15%,-4,0
CC(C)c1ccc(-c2nnn(Cc3nc4ccccc4s3)n2)cc1,7%,-7%,-72*,-4
CCCCN(C)C(=S)Nc1ccc2nc(N3CCN(CC)CC3)cc(C)c2c1,2%,?,-15,-10
O=C1c2ccccc2-c2onc3c(N4CCN(CCO)CC4)cc(N4CCN(C(=O)c5ccco5)CC4)c1c23,6%,11µM*,-5,-10
COc1cc(O)c(C(CCN2CCCC(C)C2)c2ccc3c(c2)OCO3)c(OC)c1 (centres undefined),8%,?,-68*,-49
CCOC(=O)[C@@H]1[C@H]2COc3cc(OC)ccc3[C@@H]2N2C(=O)N(c3ccc(OC)cc3)C(=O)[C@@]12C,1%,6%,34,0
CCN(CC)c1ccc(S(=O)(=O)Nc2cc(Cl)ccc2Cl)cc1NC(=S)NC(=O)C1CCCC1,-16%,5µM*,-3,-2
COc1cccc(C(=O)Nc2ccc(C(=O)OCc3cc(=O)n4nc(C5CC5)sc4n3)cc2)c1,/,2%,/,-1
CCOC(=O)c1cc(S(=O)(=O)Nc2ccc(OC)c(Cl)c2)[nH]n1,1%,-27%,/,-7
CCCCO,5%,/,/,68*
C=CCOC(=O)C1=C[C@H](c2ccc(C(F)(F)F)cc2)[C@@H](CCCO)[C@H](OCC)O1,20%,?,2,9
CC1CCc2[nH]c3ccc(C(=O)N4CCCC(C(F)(F)F)C4)cc3c2C1 (centres undefined),-14%,10µM*,-20,1
CCC(CC)=N/N=C/c1c(O)n(CC)c2cc(C3=NNC(=O)CC3)ccc12,16%,56%,-53*,-2
COc1cccc(/C=C2/CCC(CN(C)C)C2=O)c1 (centres undefined),-12%,?,-69*,-23
O[C@H]1C[C@H](c2ccc(Cl)cc2)N(CC2CCCCC2)C[C@@H]1n1cc(C2CC2)nn1,-4%,10µM*,4,5
O=C1NC[C@H](Cc2ccccc2)N(CC2CCN(CCc3ccccc3)CC2)C1=O,-2%,6%,-19,-38
Cc1ccc2cc(CN(CCN3CCCC3)C(=O)Nc3ccccc3)c(=O)[nH]c2c1C,9%,?,-67*,-11
CN1CCN(CCC(=O)Nc2ccc(Br)cc2)CC1,3%,-10%,1,2
CC(=O)Nc1ccc(C(=O)Nc2nc(-c3ccccn3)cs2)cc1,1%,8%,-56*,-2
Clc1ccc(OCCN2CCCCC2)cc1Cl,8%,-27%,-79*,-9
Cn1ncc2c(N3CCN(c4cccc(Cl)c4)CC3)ncnc21,/,0%,/,-4
O=C(c1ccccc1)N(C(=O)c1ccccc1)N1CCCC1,10%,10µM*,1,12
SMILES,GLP-1R agonist,GLP1R inv ag,DRD3 antagonist,D3 ag
CCN1C(=O)c2ccccc2S(=O)(=O)c2ccc(C(=O)NCc3ccccc3OC)cc21,-1%,-21%,/,4
O=C(NC1CCCCC1)N1CCN(c2nc(-c3ccccc3)cs2)CC1,-2%,-2%[7.66 µM],8,5
Cc1ccc(S(=O)(=O)C(CNC(=O)COc2ccc(Cl)cc2)c2ccco2)cc1 (centres undefined),/,-18%,/,-13
O=C(COc1ccc(-n2ccnc2)cc1)Nc1cccc(Cl)c1,-2%,-6%[7.66 µM],12,0
CCOc1ccc(N2C(=O)C(CC(=O)Nc3ccc(F)cc3)N(Cc3ccccn3)C2=S)cc1 (centres undefined),13%,10µM*,-5,-3
CN1CCN(CCCNC(=O)c2ccc3c(c2)N(Cc2ccc(F)cc2)CCS3)CC1,14%,5.6µM*,-4,5
COCCNC(=O)C1CCCN(C(=O)c2cncc(Br)c2)CC1 (centres undefined),2%,15%,-77*,-18
CCOC(=O)c1sc(=S)n(-c2ccccc2)c1C,28%,17%,6,7
Cc1cc(C)cc(OC(C)C(=O)Nc2c(C(=O)c3ccccc3)oc3ccccc23)c1 (centres undefined),/,0%,/,6
CC(C)(C)OC(=O)N(CCc1ccccc1)Cc1ccccc1OCc1cccc(NC(=O)C2CC2)c1,0%,?,-14,1
O=C(NCCC1=CCCCC1)C1CCN(C(=O)N2CCOc3ccccc32)CC1,/,-18%,/,2
OCCC1CN(Cc2ccc3c(c2)CCO3)CCN1Cc1ccc(F)cc1 (centres undefined),15%,-16%,-59*,-16
CS(=O)(=O)N1CCN(c2ccc(NC(=O)c3ccc(-c4ccc(Cl)cc4)o3)cc2)CC1,-10%,3%,8,-5
CCOC(=O)Cc1csc(NC(=S)NC(=O)CC(C)C)n1,10%,-15%,-11,0
COc1cc(C2C(C#N)=C(N)N(Nc3ccccc3)C3=C2C(=O)CC(C)(C)C3)ccc1OCc1ccccc1 (centres undefined),-14%,3.2µM*,-25,-4
O=C(Nc1ccccc1OCc1ccccc1)c1ccccc1Br,17%,10µM*,4,4
Cc1nc(C(=O)N2CCc3c([nH]c4ccccc34)C2c2cc(F)ccc2F)cs1 (centres undefined),?,11µM*,14,-5
CCCOC(C(=O)OC1CCN(C)CC1)(c1ccccc1)c1ccccc1,12%,/,/,-20
CCOc1ccc2oc(=O)cc(CN3CCN(c4ccc(Cl)cc4)CC3)c2c1,/,4%,/,5
CCN(C(=O)COC(=O)c1ncc(Cl)c(Cl)c1Cl)c1c(N)n(Cc2ccccc2)c(=O)[nH]c1=O,-6%,6%,16,1
CS(=O)(=O)c1cc([N+](=O)[O-])c(Sc2nc3ccccc3[nH]2)c([N+](=O)[O-])c1,-24%,?,-51*,-24
CC(C)c1ccccc1NC(=O)Nc1nc(C(N)Cc2ccc(C(F)(F)F)cc2)cs1 (centres undefined),-23%,13µM*,37,14
Cn1nc(C(=O)Nc2ccc(F)c(Cl)c2)c2c1-c1ccccc1S(=O)(=O)C2,/,16%,/,-5
COCCn1c(C)cc(O)c(C(c2ccccc2)N2CCN(c3ccccc3F)CC2)c1=O (centres undefined),/,1%,/,-21
CCc1nc(NCc2ccc3c(c2)OCO3)c2oc3ccccc3c2n1,19%,-3%,-66*,-5
CCSc1ccccc1C(=O)Nc1ccc(-c2nc3ccccc3s2)c(O)c1,/,9%,/,-19
CCOC(=O)c1c(NC(=O)c2cc(-c3cccc(Cl)c3)on2)sc(C(C)=O)c1C,/,-31%,/,-6
